# Experimental data from PubChem BioAssay.
# Values without a mark were called inactive. Active and inactive are the calls of the source.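 Rule for the calls, unless noted: active = binding below the plate cutoff, the plate median minus 3 SD, with a reading above zero; inconclusive = below the plate cutoff but reading exactly zero; inactive = the rest.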
# Tested on: not listed separately
# Assay: cytosolic pH regulators acting via V-ATPase – S. cerevisiae, pHLuorin, HTS validation (AID 504600; in the data active = response above about 15%;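 note: plate controls were DMSO for no effect and reference compound for full effect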)
# Conditions: V-ATPase proton transport, at 10 µM, active compounds read high
row,SMILES,response
1,N/C(=N/OS(=O)(=O)c1ccc([N+](=O)[O-])cc1)c1ccncc1,6.86%
2,CCSc1nc(O)c(C2OC(=O)c3c2ccc(OC)c3OC)c(=O)n1CC (stereo not given),-1.36%
3,COc1cc2ccc(=O)oc2c(O)c1OCC=C(C)C,-0.32%
4,CC(=O)N1CC23C=CC(CC2CC12CCCCCC2)O3 (stereo not given),-29.7%
5,CC(=O)c1cn(C)c(=O)[nH]c1=O,0.64%
6,CC(=O)Oc1ccc(C2OC(=O)c3ccccc3N2C(C)=O)cc1 (stereo not given),-2.98%
7,O=C1c2ccccc2C(=O)C1c1ccccc1,-0.31%
8,O=c1[nH]cnc2c1ncn2[C@@H]1O[C@H](CO)[C@@H](O)[C@H]1O,-0.11%
9,Nc1ccc2[nH]ncc2c1,1.54%
10,CCN(CC)CCN1C(=O)C(=O)/C(=C(/O)c2c(C)[nH]c(C(=O)OC)c2C)C1c1cccnc1 (stereo not given),-2.49%
11,Cc1ccc2c(c1)c1c(n2C)C(=O)CCC1,-3.07%
12,COc1ccc(N2C(=O)C3CCCN3C2=O)cc1 (stereo not given),1.78%
13,COc1cccc(OC2OC3COC(C)(C)OC3C(O)C2NC(C)=O)c1 (stereo not given),6.08%
14,CC[N+](C)(C)Cc1ccccc1Br,-30.5%
15,C[C@H](NC(=O)Nc1ccccc1F)C(=O)O,-9.72%
16,COc1cc(NC(=O)N[C@@H](Cc2ccccc2)C(=O)O)cc(OC)c1,22.2% (active)
17,CN(C)CCOc1ccccc1Cc1ccccc1,-1.1%
18,CCc1cn([C@H]2C[C@H](O)[C@@H](CO)O2)c(=O)[nH]c1=O,-0.71%
19,COc1ccc(CCn2c(C)cc3c(c2=O)C(c2ccncc2)C(C#N)=C(N)O3)cc1OC (stereo not given),0.22%
20,CC(C)(C)C(=O)NC(=S)Nc1sc2c(c1C(N)=O)CCC2,-1.19%

row,SMILES,response
1,Cc1cc(C(=O)NC(CC(C)C)C(=O)O)cc(C)c1[N+](=O)[O-] (stereo not given),-4.26%
2,CCS(=O)(=O)Nc1cc(OC)c(OC)cc1Cc1nccc2cc(OC)c(OC)cc12,4.6%
3,CCn1c(O)c(/C=C2\C=Nc3ccccc32)sc1=O,0.06%
4,O=C(C1CCCCC1)N1CC(=O)N2CCc3ccccc3C2C1 (stereo not given),-5.39%
5,CCn1cc(C(=O)O)c(=O)c2cc(F)c(N3CCNCC3)cc21,7.15%
6,COc1cccc(N2CC34C=CC(O3)C(C(=O)O)C4C2=O)c1 (stereo not given),-2.62%
7,CC(=O)NCCCC(=O)NC(CCC(=O)OCc1ccccc1)C(=O)OCc1ccccc1 (stereo not given),-0.06%
8,Cn1cc(CN(CCO)Cc2cccs2)c(-c2cccc(Cl)c2)n1,1.36%
9,COc1ccc(C(=O)NC(=O)NC2(C(Cl)(Cl)Cl)OCCO2)cc1,-0.88%
10,CC(=O)c1c(C)[nH]c(C(=O)OCc2ccccc2)c1C,0.36%
11,C=CCN1C(=O)c2oc3ccccc3c(=O)c2C1c1ccc(O)c(OC)c1 (stereo not given),2.05%
12,CC(=O)CCc1oc2ccccc2c1-c1ccccc1,-1.06%
13,COc1cc(OC)c(C(=O)CCCN2CCCC2)c(OC)c1,1.8%
14,CC(=O)OCC(=O)[C@@]1(OC(C)=O)[C@@H](C)C[C@H]2[C@@H]3C[C@H](F)C4=CC(=O)C=C[C@]4(C)[C@@]3(F)[C@@H](O)C[C@@]21C,-2.14%
15,Cc1nnc(SCC(=O)N2CCCC(C(=O)c3ccc(Cl)cc3)C2)o1 (stereo not given),2.16%
16,Fc1cc(F)cc(NC(=S)NCCCN2CCOCC2)c1,4.35%
17,COc1ccccc1C1(CC(=O)N2CCCCC2)CCOC(C(C)C)C1 (stereo not given),2.05%
18,CCCCC[C@H](O)/C=C/[C@@H]1[C@@H](C/C=C\CCCC(=O)O)[C@H]2CO[C@@H]1C2,-0.38%
19,CCC(=O)c1ccc(O)cc1,3.37%
20,Cn1c2[n+](c3ccc(Cl)cc3c1=O)Cc1ccccc1-2,7.46%

# Tested on: anti-desmoglein-3 scFv antibody binding to human DSG3
# Assay: blockers of pathogenic pemphigus antibody–desmoglein-3 binding – biochemical, validation compound set, bead-based, flow cytometry, pilot screen (AID 588368);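 note: signal is the median channel fluorescence of bead-bound GFP antibody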
# Conditions: Protein G beads, DSG3-Fc, scFv-GFP binding, at 10 µM, active compounds read low
row,SMILES,binding (% of control)
1,N/C(=N/OS(=O)(=O)c1ccc([N+](=O)[O-])cc1)c1ccncc1,107%
2,CCSc1nc(O)c(C2OC(=O)c3c2ccc(OC)c3OC)c(=O)n1CC (stereo not given),101%
3,COc1cc2ccc(=O)oc2c(O)c1OCC=C(C)C,98.2%
4,CC(=O)N1CC23C=CC(CC2CC12CCCCCC2)O3 (stereo not given),104%
5,CC(=O)c1cn(C)c(=O)[nH]c1=O,107%
6,CC(=O)Oc1ccc(C2OC(=O)c3ccccc3N2C(C)=O)cc1 (stereo not given),98.1%
7,O=C1c2ccccc2C(=O)C1c1ccccc1,102%
8,O=c1[nH]cnc2c1ncn2[C@@H]1O[C@H](CO)[C@@H](O)[C@H]1O,106%
9,Nc1ccc2[nH]ncc2c1,104%
10,CCN(CC)CCN1C(=O)C(=O)/C(=C(/O)c2c(C)[nH]c(C(=O)OC)c2C)C1c1cccnc1 (stereo not given),103%
11,Cc1ccc2c(c1)c1c(n2C)C(=O)CCC1,97.9%
12,COc1ccc(N2C(=O)C3CCCN3C2=O)cc1 (stereo not given),102%
13,COc1cccc(OC2OC3COC(C)(C)OC3C(O)C2NC(C)=O)c1 (stereo not given),103%
14,CC[N+](C)(C)Cc1ccccc1Br,102%
15,C[C@H](NC(=O)Nc1ccccc1F)C(=O)O,101%
16,COc1cc(NC(=O)N[C@@H](Cc2ccccc2)C(=O)O)cc(OC)c1,105%
17,CN(C)CCOc1ccccc1Cc1ccccc1,104%
18,CCc1cn([C@H]2C[C@H](O)[C@@H](CO)O2)c(=O)[nH]c1=O,100%
19,COc1ccc(CCn2c(C)cc3c(c2=O)C(c2ccncc2)C(C#N)=C(N)O3)cc1OC (stereo not given),101%
20,CC(C)(C)C(=O)NC(=S)Nc1sc2c(c1C(N)=O)CCC2,96.6%

row,SMILES,binding (% of control)
1,Cc1cc(C(=O)NC(CC(C)C)C(=O)O)cc(C)c1[N+](=O)[O-] (stereo not given),99%
2,CCS(=O)(=O)Nc1cc(OC)c(OC)cc1Cc1nccc2cc(OC)c(OC)cc12,106%
3,CCn1c(O)c(/C=C2\C=Nc3ccccc32)sc1=O,97.5%
4,O=C(C1CCCCC1)N1CC(=O)N2CCc3ccccc3C2C1 (stereo not given),101%
5,CCn1cc(C(=O)O)c(=O)c2cc(F)c(N3CCNCC3)cc21,98%
6,COc1cccc(N2CC34C=CC(O3)C(C(=O)O)C4C2=O)c1 (stereo not given),102%
7,CC(=O)NCCCC(=O)NC(CCC(=O)OCc1ccccc1)C(=O)OCc1ccccc1 (stereo not given),96.8%
8,Cn1cc(CN(CCO)Cc2cccs2)c(-c2cccc(Cl)c2)n1,99.3%
9,COc1ccc(C(=O)NC(=O)NC2(C(Cl)(Cl)Cl)OCCO2)cc1,94.7%
10,CC(=O)c1c(C)[nH]c(C(=O)OCc2ccccc2)c1C,103%
11,C=CCN1C(=O)c2oc3ccccc3c(=O)c2C1c1ccc(O)c(OC)c1 (stereo not given),99.1%
12,CC(=O)CCc1oc2ccccc2c1-c1ccccc1,108%
13,COc1cc(OC)c(C(=O)CCCN2CCCC2)c(OC)c1,109%
14,CC(=O)OCC(=O)[C@@]1(OC(C)=O)[C@@H](C)C[C@H]2[C@@H]3C[C@H](F)C4=CC(=O)C=C[C@]4(C)[C@@]3(F)[C@@H](O)C[C@@]21C,103%
15,Cc1nnc(SCC(=O)N2CCCC(C(=O)c3ccc(Cl)cc3)C2)o1 (stereo not given),105%
16,Fc1cc(F)cc(NC(=S)NCCCN2CCOCC2)c1,107%
17,COc1ccccc1C1(CC(=O)N2CCCCC2)CCOC(C(C)C)C1 (stereo not given),105%
18,CCCCC[C@H](O)/C=C/[C@@H]1[C@@H](C/C=C\CCCC(=O)O)[C@H]2CO[C@@H]1C2,101%
19,CCC(=O)c1ccc(O)cc1,94.5%
20,Cn1c2[n+](c3ccc(Cl)cc3c1=O)Cc1ccccc1-2,107%
